For 40 sequences, sensor-assay potency score (higher = more potent) results are on record in the OligoGym collection.
Further: reference of the scale not given here.

The target of one assay is SLC9A10. Kind of assay: pooled miR-30 sensor sort-seq; sequence = guide strand. Particulars: shRNA.
Turning to TATGATTGACATCATCACCAAA, the sensor-assay potency score (higher = more potent) was -0.934.
Still for that read-out and setting: next, TTCGTAACAGACAATCTTCTAC: 0.0134; TAGTCTTTGGTCAAAATCCATA: -1.27; TAGTCTGTGTCAATTATCGGAA: -0.585.
On to TTTTTCGTAACAGACAATCTTC, for which the sensor-assay potency score (higher = more potent) was -0.245.
TAACATTTCTTTCTTCTTGAAT: the sensor-assay potency score (higher = more potent) was -0.801.
Same read-out and setting: for TTAAGCAGTTTATCTCTCCTAT the value was -0.373; for TTTATGTTTAGGAACAAACTTT, -0.563.

The target in the next assay is SLC9A5. The assay is described as above. Particulars: shRNA.
Take TATCACAGCAGCTGTGTCCTGA: the sensor-assay potency score (higher = more potent) came to 0.318.
Take TTGAACTGGATGCACCAGTGGG: the sensor-assay potency score (higher = more potent) was -0.899.
TTACTTTCCGAGACAGGTGAAA had a sensor-assay potency score (higher = more potent) of -0.787.
Same read-out and setting: for TTCTCTGTCTCTGAACTGTCGC the value was -0.349; for TTAAGCAACAGGCCTGAACTGA, -1.07; for TCTGTCTCTGAACTGTCGCTCT, 0.00832.
The sequence AAGGTCTAGACTTAGACCCAGA showed a sensor-assay potency score (higher = more potent) of -1.07.
On the same count and under the same terms, next, AAGTTGTCAAAGAACAGCCTGC: -0.191; TTCTGCTGGAAGACCTCCTTGT: 0.342; TAGAGCGTGGATCAGAAGGTAG: -0.999.
TACAAGTCCAGCCTGCTGCAAG registered a sensor-assay potency score (higher = more potent) of -0.602.
For TTGTCAAAGAACAGCCTGCTAG, the sensor-assay potency score (higher = more potent) is -0.67.

The target in another assay is SLC9A7. The description is as above. Particulars: shRNA.
TCGACTTCTTGATTCCACCGAC: the sensor-assay potency score (higher = more potent) stood at 0.212.
In turn, TTGAAAGCTGTCGTTGTTGGGT came in with a sensor-assay potency score (higher = more potent) of -0.0314.
On the same count and under the same terms, for TTTATCTGAGAGCTGTCCCATA the value was -0.106; for TTAAGCTGTATCCAGCATGAAA, -1.54; for TTCATTCTGGTCCTCTTCGGAG, -1.15.
The sequence TCTTCTTTAAGCTGTATCCAGC displayed a sensor-assay potency score (higher = more potent) of -0.509.
For TTGGTTATCGTACACCTGGGGA, the sensor-assay potency score (higher = more potent) was -0.959.
As for TATTCGAAGAACTTTCCGCTGA, the sensor-assay potency score (higher = more potent) stood at 0.32.
In turn, TTTGGTAAACTTAGTCACGTTG came in with a sensor-assay potency score (higher = more potent) of -0.343.
As to TACAACACCTGTAAATCCGCAG, the sensor-assay potency score (higher = more potent) is -0.278.
In the case of TAATGAAGCATGAAACAGCAGT, the sensor-assay potency score (higher = more potent) is -0.713.
Sequence TAAGACTTGAAAGCTGTCGTTG came in with a sensor-assay potency score (higher = more potent) of 0.00174.

The next assay concerns the target SLCO4C1. The description is as above. Particulars: shRNA.
With TTAACTACAATACCTTGCGTGA, the sensor-assay potency score (higher = more potent) is -0.96.
With TTGTCTGTGATTAACACACCTT, the sensor-assay potency score (higher = more potent) is -0.412.
On the same count and under the same terms, for TTTGTAAATATGATTGTCCATA the value was -1.19; for TAGACTAATATATTTGTTCAGT, -0.742.
As to TTGAATAATATTATCACAGAAT, the sensor-assay potency score (higher = more potent) was -0.992.
TAACTTTACAAGTAACACTTAT yielded a sensor-assay potency score (higher = more potent) of -0.974.
TTGAACTTCAATACTTTTCCTA gave a sensor-assay potency score (higher = more potent) of 0.743.
TATATGATTCAGATACACCAGC: the sensor-assay potency score (higher = more potent) was -0.633.
